# Most compounds without a hit are left out; they make up all but 12% or so of the library.
# HP1b binding inh = HTS for Inhibitors of HP1-beta Chromodomain Interactions with Methylated Histone Tails | Potency, µM (doses to about 114 µM), inactives show at the highest dose activity change, negative = inhibition, hits mostly inhibitors | AlphaScreen HP1-beta / biotin-H3K9me3 peptide binding | 0.56% of 390,000 active; note: potency is the fitted concentration of half-maximal effect; nearly all actives have a fitted effect of over 70% in size
#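 HP1-beta protein (50 nM final) preincubated 30 min at room temperature with biotinylated H3(1-18)K9me3 peptide (50 nM) in PBS pH 7.4, 0.01% Tween-20, then compound added for 30 min. AlphaScreen streptavidin donor/nickel chelate acceptor beads (10 ug/mL final), 30 min dark, luminescence read.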
# G9a inh = qHTS Assay for Inhibitors of Histone Lysine Methyltransferase G9a | Histone-lysine N-methyltransferase EHMT2 (Homo sapiens), Q96KQ7 | G9a H3K9 monomethylation, AlphaScreen, 2 h | Potency, µM (titrated, usually from 102 µM), without a hit: at the highest dose activity, negative = inhibition, most hits filed as inhibitors | 8.8% of 350,000 active | AID 504332, 2011; note: potency is the fitted concentration of half-maximal effect; % is set by controls: 0 for no effect and ±100 for the full control effect; nearly all actives have a fitted effect of over 75% in size
#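 AlphaScreen detection with an anti-monomethyl H3K9 antibody quantified product after a 2 h room-temperature reaction containing 500 nM biotinylated H3K9 peptide, 20 µM SAM and 20 nM enzyme, which had been preincubated 15 min with compound.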
# BAZ2B inh = qHTS Assay for Inhibitors of BAZ2B; Bromodomain adjacent to zinc finger domain protein 2B (Homo sapiens), Q9UIF8; AlphaScreen BAZ2B-H3K14Ac peptide displacement; Potency, µM (doses to about 114 µM), inactives show top-dose activity change, negative = inhibition, actives largely listed as inhibitors; 4.4% of 360,000 active; note: potency is the fitted concentration of half-maximal effect; % is set by controls: 0 for no effect and ±100 for the full control effect; nearly all actives have a fitted effect of over 60% in size
#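 Protein-peptide AlphaScreen: BAZ2B 50 nM, b-H3K14Ac 50 nM, 1x PBS pH 7.4 + 0.01% Tween-20. Preincubation 30 min RT; cpd 30 min RT (top 110 uM); beads 20 min RT, light-protected.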
# JMJD2A Tudor = qHTS Assay for Inhibitors of JMJD2A-Tudor Domain; Lysine-specific demethylase 4A (Homo sapiens), O75164; AlphaScreen JMJD2A-Tudor / H3K4me3 peptide binding; Potency, µM (series often up to 114 µM), inactives show at the top dose activity change, negative = inhibition, most hits filed as inhibitors; 4.4% of 390,000 active; AID 504339, 2011; note: potency is the fitted concentration of half-maximal effect; % is set by controls: 0 for no effect and ±100 for the full control effect; nearly all actives have a fitted effect of over 50% in size
# PI5P4Ka inh = qHTS for Inhibitors of phosphatidylinositol 5-phosphate 4-kinase (PI5P4K). 1.2% of 330,000 active. PI5P4Kalpha enzyme, ADP-Glo luminescence, 60 min; stronger effect = lower value. max response, %. AID 652105, 2013. Phosphatidylinositol 5-phosphate 4-kinase type-2 alpha (Homo sapiens), P48426; active = max response of -50% or lower; inconclusive = between -30% and -50%; inactive = -30% or higher; note: value at the top dose of about 77 µM; % is set by controls: 0 for no effect and ±100 for the full control effect
#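 Single end-point luminescence (ADP-Glo) quantified ADP from PI5P4Kalpha turnover; ATP 5 microM final, 1 h at RT, 0.1% CHAPS and 0.28 mM EGTA in HEPES pH 7.4.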
# PLK1 PBD inh = qHTS for Inhibitors of PLK1-PDB (polo-like kinase 1 - polo-box domain): Primary Screen | 2.8% of 360,000 active | AID 720504, 2013 | Potency, µM, for inactives: max response, negative = inhibition, usual class: inhibitors | Serine/threonine-protein kinase PLK1 (Homo sapiens), P53350 | Plk1 PBD binding of FITC phosphopeptide, fluorescence polarization; note: potency is the fitted concentration of half-maximal effect; series mostly up to about 57 µM; % is set by controls: 0 for no effect and ±100 for the full control effect; nearly all actives have a fitted effect of over 65% in size
# Target sequence (P53350 whole entry, looked up, the tested form may be a part): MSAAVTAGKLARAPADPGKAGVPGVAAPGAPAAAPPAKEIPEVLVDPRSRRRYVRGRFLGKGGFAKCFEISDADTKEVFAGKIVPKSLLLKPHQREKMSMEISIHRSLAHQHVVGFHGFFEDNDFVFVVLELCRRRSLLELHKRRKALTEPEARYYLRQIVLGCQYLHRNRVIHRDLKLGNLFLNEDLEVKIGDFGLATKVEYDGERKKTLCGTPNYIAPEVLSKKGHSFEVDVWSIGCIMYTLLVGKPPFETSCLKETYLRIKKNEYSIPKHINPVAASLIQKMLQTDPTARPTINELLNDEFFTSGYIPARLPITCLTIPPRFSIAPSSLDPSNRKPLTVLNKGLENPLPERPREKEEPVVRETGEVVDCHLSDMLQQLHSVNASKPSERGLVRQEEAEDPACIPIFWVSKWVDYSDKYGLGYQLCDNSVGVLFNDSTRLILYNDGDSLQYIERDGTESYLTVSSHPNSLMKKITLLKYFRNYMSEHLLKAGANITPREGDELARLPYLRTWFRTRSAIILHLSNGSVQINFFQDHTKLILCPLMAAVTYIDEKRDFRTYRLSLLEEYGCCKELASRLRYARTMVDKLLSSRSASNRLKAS
# An asterisk follows results filed as active; ? = inconclusive; . = not tested or not shown; [ ] = another dose, or the depositor's remark. Unless noted, calls come from the whole dose curve; as a rule, active = well fitted curve in the direction sought with a large enough effect; inconclusive = small, poorly fitted or top-dose-only effect, or another doubt; inactive = no such curve, though single readings can be large; an effect the other way counts as inactive or inconclusive.
SMILES,HP1b binding inh,G9a inh,BAZ2B inh,JMJD2A Tudor,PI5P4Ka inh,PLK1 PBD inh
COc1ccc(C(=O)N2CCN(c3cccc(Cl)c3)CC2)cc1,37.5%,-8.5%[59 µM],-4.4%,-15.0%,-2.8,-7.5%
CNC(=O)CSc1nnc(NC(=O)C2CC(=O)N(c3ccccc3OC)C2)s1 (stereo not drawn),49.6%,10µM*,-7.5%,-9.0%,-16.5,?
CN(C)c1ccc(NC(=O)c2ccc3nsnc3c2)cc1,-13.4%,4.47µM*,-11.3%,-35.3%,.,-6.7%
CNCCCOc1ccc2c(c1)CCC2,-36.6%,50.1µM*,50.1µM*,22.4µM*,-1.1,-9.3%
COc1cc(C(=O)Oc2c(Sc3ccccc3)c(C)nn2-c2ccccc2)cc(OC)c1OC,64.4%,3.98µM*,-24.6%,-2.4%,.,.
COC(=O)[C@@]1(Cc2ccc(OC)cc2)[C@H]2c3cc(C(=O)N4CCCC4)n(Cc4ccc(S(C)(=O)=O)cc4)c3C[C@H]2CN1C(=O)c1ccccc1,.,.,.,.,0.8,-2.8%
COc1ccc(N2CCN(C(=O)c3cc4c(=O)n(Cc5cccs5)ccc4nc3C)CC2)cc1,-6.2%,?,50.1µM*,?,.,.
CCN(CC)c1nc2ccccc2[nH]1,28.4%,2.8%,-4.5%,-6.2%,0.2,-2.9%
Cc1ccc(S(=O)(=O)N2CCC(C(=O)N(C)C3CCS(=O)(=O)C3)CC2)cc1 (stereo not drawn),?,16.0%[12.7 µM],7.2%,?,?,5.97µM*
COc1ccc(/C=N/Nc2nc3ccccc3s2)cc1O,12.7%,?,0.7%,-27.4%,3.2,-10.3%
CN(Cc1ccccc1)c1oc(-c2ccco2)nc1C#N,?,?,44.7µM*,?,-4.9,-7.7%
O=C(CCn1c(=S)[nH]c2ccccc2c1=O)NCCc1ccccc1,26.2%,-31.0%,.,-1.7%,-4.7,-7.7%
O=C(CCNS(=O)(=O)c1ccc(Br)cc1)NCc1ccc(Cl)cc1,19.5%,3.6%[59 µM],-3.6%,?,-15.0,26.7µM*
COC(=O)c1c(NC(=O)COC(=O)c2ccccc2O)sc2c1CCCCC2,13.5%,?,32.3%,3.4%,0.9,-3.6%
CCS(=O)(=O)C1=NSC2=NC(=O)/C(=C\c3ccc(OC(=O)c4ccco4)c(OC)c3)C(=N)N21,2.3%,?,-38.8%,-35.1%,-65.6*,?
Cc1ccc(N2CC(C(=O)Nc3cc(S(=O)(=O)N4CCCCC4)ccc3C)CC2=O)cc1 (stereo not drawn),.,.,.,.,-25.7,-12.8%
Oc1ccc(/C=N/Nc2nc(N3CCCC3)nc(N3CCCC3)n2)cc1O,9.5%,10µM*,-22.1%,?,-9.4,-9.1%
CCN1C(c2ccccc2)=C(c2ccccc2)S/C1=C/C=C1\SC(=S)N(C)C1=O,11.2µM*,5.62µM*,2.51µM*,8.91µM*,.,-12.7%
COC(=O)c1ccc2c(=O)n(CCCCCC(=O)N3CCN(c4cc(Cl)ccc4C)CC3)c(=O)[nH]c2c1,13.5%,-2.1%[59 µM],-22.6%,-30.3%,.,.
O=C(CN1CCCc2ccccc21)N/N=C/c1ccccc1O,18.6%,12.0%,0.4%,-9.2%,10.3,-11.3%
COC(=O)CC1COc2ccccc2N1C(=O)/C=C/c1ccccc1 (stereo not drawn),44.6%,-34.9%,-17.4%,-20.5%,6.2,-6.1%
CCOC(=O)c1cc(C)n(CC2CCC(C(=O)Nc3cc(OC)cc(OC)c3)CC2)c1C (stereo not drawn),32.7%,?,-29.2%,-25.9%,.,.
COC(=O)[C@@]1(Cc2ccc(F)cc2)[C@H]2c3cc(C(=O)N4CCCC4)n(CCSCCO)c3C[C@H]2CN1C(=O)c1ccccc1,.,.,.,.,1.2,-14.4%
COc1ccc(S(=O)(=O)NC(=O)C2(C)CCN2C(=O)Cc2cc(C)cc(C)c2)cc1 (stereo not drawn),.,.,.,.,-3.2,-4.1%

# Bioassay records (PubChem)
